# Data reported in the supplement of paper PMC8699584.
# Where a name gives a salt, the structure may show the parent alone. ± gives the standard deviation of the averaged measurements.
# System: Molm13
# Experiment: cell viability relative to DMSO control (bortezomib = 0%); higher = less growth inhibition
# Conditions: 10 nM; 72 h
# Summary of the method: (§1)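 Acute myeloid leukemia cells were plated at 1000 cells per well in 50 µL onto a 679-compound library of approved and investigational agents in 384-well plates and exposed to a single 10 nM dose for 72 h, in duplicate. Cell viability was measured by CellTiter-Glo luminescence on an EnVision reader. Readings were scaled to percentages by per-plate linear regression, with DMSO-treated cells set at 100% and positive-control-treated cells at 0%.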
row,SMILES,cell viability [%]
1,Cn1cnc(N)c2ncnc1-2 [3-Methyladenine],119 ± 7.3
2,COc1cccc(-c2cc(=O)c3ccccc3o2)c1N,105 ± 10
3,NCC(=O)Nc1ccc(-n2nc(C(F)(F)F)cc2-c2ccc3c(ccc4ccccc43)c2)cc1,114 ± 8.5
4,CNC(=O)c1ccccc1Nc1nc(Nc2ccc(N3CCNCC3)cc2)ncc1Cl,17.4 ± 13

# System: Mv4-11
# Experiment: as above
# Conditions: 10 nM; 72 h
# Summary of the method: as §1
row,SMILES,cell viability [%]
1,CCN(CC)CCNC(=O)c1c(C)[nH]c(/C=C2\C(=O)Nc3ccc(F)cc32)c1C [Sunitinib Malate],97.8 ± 4.2
2,O=C1NC(=O)/C(=C/c2ccc3c(c2)OCO3)S1,112 ± 8
3,Cc1cc(CN2CCN(c3c(Br)cnc4nc(-c5ccc(N6CCN(C)CC6)cc5)[nH]c34)CC2)no1,95.3 ± 3.4
4,CNC(=O)c1cc(Oc2ccc(NC(=O)Nc3cc(C(C)(C)C)nn3-c3ccc4ncccc4c3)c(F)c2)ccn1 [DCC-2036 (Rebastinib)],107 ± 7.3
5,Cn1c(=O)n(-c2ccc(C(C)(C)C#N)cc2)c2c3cc(-c4cnc5ccccc5c4)ccc3ncc21,109 ± 15
6,COc1ccc2c(c1)c(C1=C(c3c[nH]c4ccccc34)C(=O)NC1=O)cn2CCCN(C)C,103 ± 7.6
7,C[C@@]1(C(=O)Nc2ccc(F)nc2)CCCN1c1nc(Nc2cc(C3CC3)n[nH]2)c2cccn2n1,127 ± 2.5
8,Cc1ccc(C(=O)Nc2ccc(CN3CCN(C)CC3)c(C(F)(F)F)c2)cc1C#Cc1cnc2[nH]ncc2c1,-14.8 ± 0.36
9,COc1cc2ncc(-c3ccccc3)nc2cc1OC,113 ± 9.7
10,N#CC(=Cc1cc(Cl)cc(Cl)c1)c1cccnc1,108 ± 7.3
11,CN(N=O)C(=O)N[C@@H](C=O)[C@@H](O)[C@H](O)[C@H](O)CO [Streptozocin],108 ± 4.5
12,C[N+](C)(C)CC(=O)O [Betaine hydrochloride],101 ± 9.6
13,O=c1sn(-c2cccc3ccccc23)c(=O)n1Cc1ccccc1 [Tideglusib],95.4 ± 20
14,CC(C)=CCC[C@](C)(O[C@@H]1O[C@H](CO[C@@H]2O[C@H](CO)[C@@H](O)[C@H](O)[C@H]2O)[C@@H](O)[C@H](O)[C@H]1O)[C@H]1CC[C@]2(C)[C@@H]1[C@H](O)C[C@@H]1[C@@]3(C)CC[C@H](O[C@@H]4O[C@H](CO)[C@@H](O)[C@H](O)[C@H]4O)C(C)(C)[C@@H]3CC[C@]12C [Gypenoside XVII],102 ± 7
15,FC(F)(F)c1ccc(CNc2ccc(Cc3c[nH]c4ncc(Cl)cc34)cn2)cn1,105 ± 16
16,C=CC(=O)Nc1cc(Nc2nccc(-c3c[nH]c4ccccc34)n2)c(OC)cc1N(C)CCN(C)C,121 ± 6.1
17,CC(C)CCN1c2nc(Nc3cc(F)c(O)c(F)c3)ncc2N(C)C(=O)C1C (centres undefined),114 ± 6.3
18,COc1ccc2cc1Oc1ccc(cc1)C[C@H]1c3cc(c(OC)cc3CCN1C)Oc1c(O)c(OC)cc3c1[C@H](C2)N(C)CC3 [Fangchinoline],122 ± 9.6
19,CC(C)=CCc1cc2c(cc1O)oc(=O)c1c3ccc(O)cc3oc21 [Psoralidin],124 ± 22
20,N#C/C(=C(/N)Sc1ccc(N)cc1)c1ccccc1C(F)(F)F,110 ± 8.3

row,SMILES,cell viability [%]
1,CCS(=O)(=O)c1cccc(-c2cc(C(=O)NC3CCN(C)CC3)c(C)c3[nH]c4ncc(C)cc4c23)c1,90.6 ± 3.5
2,C=CC(=O)Nc1cc2c(Nc3ccc(F)c(Cl)c3)ncnc2cc1OCCCN1CCOCC1 [Canertinib dihydrochloride],111 ± 6.1
3,Cc1ccc(C(=O)Nc2ccc(CN3CCN(C)CC3)c(C(F)(F)F)c2)cc1C#Cc1cnc2cccnn12,3.31 ± 4.5
4,CC(C)c1ccc2oc3nc(N)c(C(=O)O)cc3c(=O)c2c1 [Amlexanox],92.6 ± 2.2
5,CC(C)(C)[Si](C)(C)Oc1ccc2oc(=O)c3c(c2c1)CCCN3,108 ± 14
6,COc1cc(OC)c(/C=C/S(=O)(=O)Cc2ccc(OC)c(NCC(=O)O)c2)c(OC)c1,124 ± 8.1
7,Oc1ccc(Nc2nc(-c3ccc(Cl)cc3)cs2)cc1 [Sphingosine Kinase Inhibitor 2],108 ± 7.4
8,CN1CCN(c2ccc(C(=O)Nc3n[nH]c4ccc(Cc5cc(F)cc(F)c5)cc34)c(NC3CCOCC3)c2)CC1 [Entrectinib],104 ± 24
9,CN1C(=O)C(Cc2c[nH]c3ccccc23)NC1=S (centres undefined) [Necrostatin-1],93.4 ± 10
10,C[C@H]1Oc2cc(cnc2N)-c2c(nn(C)c2C#N)CN(C)C(=O)c2ccc(F)cc21,112 ± 19
11,C[C@@H](Oc1cc(-c2cnn(C3CCNCC3)c2)cnc1N)c1c(Cl)ccc(F)c1Cl,100 ± 20
12,COc1cc(OC)c(C=C2C(=O)Nc3ccccc32)c(OC)c1,100 ± 12
13,CNC(=O)CN1CCC(Oc2cc3c(Nc4cccc(Cl)c4F)ncnc3cc2OC)CC1 [AZD8931 (Sapitinib)],116 ± 4.9
14,O=C1Nc2cc(Br)ccc2/C1=C1/Nc2ccccc2/C1=N\O,91.4 ± 8.7
15,CC(C)(C)c1ccc(S(=O)(=O)/C=C/C#N)cc1,98.9 ± 4.4
16,Cc1ccc2c(Nc3ccc(Cl)cc3)nccc2c1Nc1ncccc1-c1ncnc2nc[nH]c12 [B-Raf inhibitor 1],107.5 ± 0.62
17,Cn1cnc(N)c2ncnc1-2 [3-Methyladenine],111.9 ± 1.1
18,COc1cccc(-c2cc(=O)c3ccccc3o2)c1N,103 ± 8.4
19,NCC(=O)Nc1ccc(-n2nc(C(F)(F)F)cc2-c2ccc3c(ccc4ccccc43)c2)cc1,101 ± 12
20,CNC(=O)c1ccccc1Nc1nc(Nc2ccc(N3CCNCC3)cc2)ncc1Cl,23 ± 6.8
